Measured values taken from PubChem BioAssay (NCI).
Compounds without any hit were thinned out: in the full panel of roughly 83,000, 20% have a hit.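 Cells were grown in 96-well plates and exposed to the test compound at a single concentration for 48 hours; results are reported as percent growth, with values below 10 considered active.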 Unmarked numbers belong to inactive results. Calls of active or inactive are those of the source.

system: MDA-MB-468 breast; assay: NCI-60 one-dose screen, 48 h (100 = growth as untreated, 0 = no growth, -100 = all killed); settings: 10 µM unless noted

| SMILES | growth |
| --- | --- |
| O=Cc1ccc2nc(C(Cl)(Cl)Cl)ccc2c1 | 95.2% |
| COc1ccc(S(=O)(=O)N2CCN(C)CC2)cc1NC(=O)c1[nH]c(C)c2c1CCCCC2=O | 39.8% |
| C/C(=N\NC(N)=O)c1c(O)sc(=O)[nH]c1=O | 97.4% |
| COc1cc2nc3cc([N+](=O)[O-])ccc3c(NCCCNCCO)c2cc1OC | -49.4% (active) |
| CC1=C(C)C(=O)C(Nc2cccc(C)c2)=C(Br)C1=O | -43.1% (active) |
| NS(=O)(=O)c1ccc(CCn2c(SCC(=O)N/N=C/c3cc4ccccc4[nH]3)nc3ccccc3c2=O)cc1 | 60.2% |
| CCCCCCN(CCCCCC)CCC(O)c1ccc2ccccc2c1 (centres undefined) | 18.6% |
| Cc1cc2oc(=O)cc(CP(=O)(O)O)c2cc1O | 89.8% |
| OCC1OC(OC2C(O)C(CO)OC2(CO)OC2OC(CO)C(O)C(O)C2O)C(O)C(O)C1O (centres undefined) | 112% |
| COc1cc(/C=C2\CCC/C(=C\c3cc(CN4CCOCC4)c(O)c(OC)c3)C2=O)cc(CN2CCOCC2)c1O | 31.5% |
| NC(=O)c1c(NC(=O)c2cccs2)sc2c1CCC(=O)C2 | 65.2% |
| COc1cccc2nc(Nc3ccc(NC(=O)c4ccc5ncccc5c4)cc3)ccc12 | 88.9% |
| CNC(=O)c1c(NC(=O)c2ccc(C(C)(C)C)cc2)sc2c1CCC(=O)C2 | 3.25% (active) |
| Cc1nc2ccccc2c(/C=C/c2ccc(Cl)cc2)c1C(=O)/C=C/c1ccc(F)cc1 | -16.5% (active) |
| Cc1ccc2cnc(N)c(C#Cc3cncc(C(=O)Nc4ccc(CN5CCN(C)CC5)c(C(F)(F)F)c4)c3)c2c1 | -87.1% (active) |
| COc1ccc(NC(=O)CSc2nnc(-c3ccc4nc(-c5ccccc5)[nH]c4c3)o2)cc1 | 95.5% |
| O=C1c2cccc3c(-c4ccc5c(c4)ncn5C4CCCCC4)ccc(c23)C(=O)N1CCO | 78.9% |
| CCOC(=O)c1nc2c3ccccc3cnn2c1C(=O)c1ccc(OC)cc1 | 105% |
| O=C(Nc1ccc(-n2cc(-c3ccncc3)c(-c3ccc(O)c(Cl)c3)n2)cc1)Nc1cc(C(F)(F)F)cc(C(F)(F)F)c1 | 37.1% |
| CC(C)C1=C(O)C2=C(C(=O)C1=O)[C@@]1(C)CCCC(C)(C)[C@@H]1CC2 | 73.1% |

| SMILES | growth |
| --- | --- |
| O=C(/C=C/c1ccccc1)c1cccc(OCCCOc2cccc(C(=O)/C=C/c3ccccc3)c2)c1 | 93.9% |
| Cn1c(SCC(=O)Nc2ccc(-c3nc4ccc([N+](=O)[O-])cc4[nH]3)cc2)nc2ccccc2c1=O | 56.5% |
| CNC(=O)c1cc(Oc2ccc3nc(NC(=O)Nc4ccc(CN5CCOCC5)c(C(F)(F)F)c4)sc3c2)ccn1 | -17.2% (active) |
| CCOC(=O)C/C(=N\Nc1cc(=O)[nH]c2ccc(OC)cc12)C(=O)OCC | 89.1% |
| CC(=O)O[C@H]1CC[C@]2(C)[C@H]3CC=C4[C@@H]5CC(C)(C)CC[C@]5(C(=O)NCCNCCNCCN)CC[C@@]4(C)[C@]3(C)CC[C@H]2C1(C)C | -14.5% (active) |
| N#Cc1c(-c2ccc(Cl)cc2)csc1NC(=O)Nc1ccc(Cl)c(C(F)(F)F)c1 | -9.61% (active) |
| C=C1C(=O)O[C@H]2[C@H]1CC/C(CNC(=O)C(C)c1ccc(CC(C)C)cc1)=C\CC[C@@]1(C)O[C@@H]21 (some centres undefined) | -23.5% (active) |
| FC(F)(F)c1ccc2c(c1)N(CCCN1CCN(C3CC3)CC1)c1ccccc1S2 | 54.1% |
| COc1ccc(/C(C#N)=C/c2ccccc2OC)cc1 | -14% (active) |
| O=C(O)c1cn(C2CC2)c2cc(N3CCN(C(=O)N(c4ccccc4)c4nc(-c5ccccc5)cs4)CC3)c(F)cc2c1=O | -0.856% (active) |
| COC(=O)Nc1nc2ccc(C(=O)c3ccc(N(C)C4COC4)cc3)cc2[nH]1 | -8.89% (active) |
| COc1cc2cc(NCc3ccncc3)nc(C)c2cc1OC | 87.7% |
| CCOS(=O)(=O)c1ccc([N+](=O)[O-])cc1 | 119% |
| O=C(O)CS(=O)c1ccc(Cl)cc1 (centres undefined) | 103% |
| COC(=O)C1C2CC3c4[nH]c5cc(OC)ccc5c4CCN3CC2CC(OC2CCCCO2)C1OC (centres undefined) | 95.5% |
| CCN(CC)C(=O)CC1=C(C)/C(=C/c2[nH]c(-c3ccc[nH]3)cc2OC)N=C1C | 29.9% |
| O=C(NNc1nc(Cl)nc(N2CCN(C(c3ccccc3)c3ccccc3)CC2)n1)c1ccccc1 | -47.2% (active) |
| O=C1C=CC(=O)N1c1ccccc1 | 106% |
| COC(=O)c1nc(N)nc(C(=O)OC)c1C(=O)c1cccc2ccccc12 | 97.6% |
